Data from PubChem BioAssay (NCATS).
Values joined by “and” are separate entries in the source; they are usually repeats but may differ in a detail not shown here. Equal entries are not always repeated. Records with an inconclusive call do not appear. Active and inactive are the calls of the source. Unless noted, calls come from the whole dose curve; as a rule, active = well fitted curve in the direction sought with a large enough effect; inconclusive = small, poorly fitted or top-dose-only effect, or another doubt; inactive = no such curve, though single readings can be large; an effect the other way counts as inactive or inconclusive.

Tests used:
[1] = qHTS for compounds that reverse cellular toxicity of Amyloid beta (A-beta) peptide in yeast: LOPAC Validation Assay (AID 720559);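 note: plate controls were DMSO for no effect and equimolar ferric chloride plus clioquinol rescue for full effect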
Procedure, shortened: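 Medium dispensed, compounds pinned, A-beta yeast suspension added; plates held at 30 C for 48 hr; absorbance measured at 600 nm to gauge growth; values scaled between DMSO and FeCl3/clioquinol (equimolar) controls.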

[2] = qHTS for Activators of Parkin Expression: LOPAC Validation Assay (NLuc Reporter) (AID 720572)
Procedure, shortened: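 NLuc signal, read 10 min after reagent and following a prior FLuc read, is normalized to DMSO (0) and positive controls (100%). Cells: neuronal Parkin-promoter coincidence reporter line; compounds tested 7-point, 24 h, 37 C, 5% CO2.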

[3] = qHTS for Activators of Parkin Expression: LOPAC Validation Assay (FLuc Reporter) (AID 720573)
Procedure, shortened: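 Cells seeded, 24 h; compounds pinned, 7-pt dose response; 24 h at 37 C/5% CO2; volume reduced; FLuc reagent 10 min RT; luminescence read. Normalization: DMSO = 0, positive control = 100%.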

[4] = qHTS assay for small molecule agonists of the antioxidant response element (ARE) signaling pathway measured by Nrf2-dependant transcriptional activity (AID 720636; active = well fitted curve in the direction sought with a large enough effect in the repeat runs; an effect the other way counts as inactive or inconclusive; note: % of control where 0% means no effect)
Procedure, shortened: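 ARE-luc HepG2 cells carrying an Nrf2-responsive luciferase reporter were plated in medium with 1% dialyzed FBS, left 6 hr at 37 C to attach, then exposed to compound for 16 hr. Luciferase luminescence was read after ONE-Glo addition.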

[5] = qHTS assay for small molecule antagonists of the retinoid-related orphan receptor gamma (ROR-gamma) signaling pathway - cell viability counter screen (AID 720652; active = well fitted curve in the direction sought with a large enough effect in the repeat runs; an effect the other way counts as inactive or inconclusive;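 note: CHO reporter cells with doxycycline-induced ROR-gamma expression; series mostly up to about 92 µM; compound exposure lasted 16 hr before ATP read; % is set by controls: 0 for no effect and ±100 for the full control effect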)
Procedure, shortened: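 CHO RORE-LUC/TET-ROR line, 1,000 cells/well, 37 C 5% CO2 5 hr; cpd or DMSO + doxycycline induction, 16 hr. CellTiter-Glo, 30 min RT, luminescence = ATP content.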

[6] = qHTS assay for small molecule agonists of the antioxidant response element (ARE) signaling pathway measured by Nrf2-dependant transcriptional activity - cell viability counter screen (AID 720653; active = well fitted curve in the direction sought with a large enough effect in the repeat runs; an effect the other way counts as inactive or inconclusive; note: % is set by controls: 0 for no effect and ±100 for the full control effect); settings: ARE-bla HepG2 viability, CellTiter-Glo ATP luminescence, 16 h; max response: hits give low values
Procedure, shortened: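 ARE-bla HepG2 cells treated with compounds for 16 h at 37C; this counter screen measures viability as intracellular ATP by CellTiter-Glo luminescence after 30 min at room temperature.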

[7] = biological target: T1, Hexokinase-4 (Homo sapiens) + Glucokinase regulatory protein (Homo sapiens) (UniProt P35557+Q14397); assay: qHTS assay for inhibitors of recombinant human GCK-GKRP interaction: Diaphorase-coupled assay (AID 743205)
T1 sequence (P35557 whole entry, looked up): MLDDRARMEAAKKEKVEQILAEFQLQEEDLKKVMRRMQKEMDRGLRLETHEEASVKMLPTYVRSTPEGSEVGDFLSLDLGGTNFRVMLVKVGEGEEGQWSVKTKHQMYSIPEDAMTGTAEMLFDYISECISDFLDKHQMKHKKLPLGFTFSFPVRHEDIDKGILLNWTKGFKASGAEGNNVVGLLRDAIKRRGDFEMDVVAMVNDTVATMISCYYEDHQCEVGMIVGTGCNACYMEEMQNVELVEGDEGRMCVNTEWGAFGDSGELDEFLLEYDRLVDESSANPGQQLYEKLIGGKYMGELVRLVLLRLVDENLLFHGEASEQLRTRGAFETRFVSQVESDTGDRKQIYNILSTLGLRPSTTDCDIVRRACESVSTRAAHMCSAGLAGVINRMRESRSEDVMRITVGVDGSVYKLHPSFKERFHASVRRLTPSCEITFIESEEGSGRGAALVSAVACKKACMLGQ
T1 sequence (Q14397 whole entry, looked up): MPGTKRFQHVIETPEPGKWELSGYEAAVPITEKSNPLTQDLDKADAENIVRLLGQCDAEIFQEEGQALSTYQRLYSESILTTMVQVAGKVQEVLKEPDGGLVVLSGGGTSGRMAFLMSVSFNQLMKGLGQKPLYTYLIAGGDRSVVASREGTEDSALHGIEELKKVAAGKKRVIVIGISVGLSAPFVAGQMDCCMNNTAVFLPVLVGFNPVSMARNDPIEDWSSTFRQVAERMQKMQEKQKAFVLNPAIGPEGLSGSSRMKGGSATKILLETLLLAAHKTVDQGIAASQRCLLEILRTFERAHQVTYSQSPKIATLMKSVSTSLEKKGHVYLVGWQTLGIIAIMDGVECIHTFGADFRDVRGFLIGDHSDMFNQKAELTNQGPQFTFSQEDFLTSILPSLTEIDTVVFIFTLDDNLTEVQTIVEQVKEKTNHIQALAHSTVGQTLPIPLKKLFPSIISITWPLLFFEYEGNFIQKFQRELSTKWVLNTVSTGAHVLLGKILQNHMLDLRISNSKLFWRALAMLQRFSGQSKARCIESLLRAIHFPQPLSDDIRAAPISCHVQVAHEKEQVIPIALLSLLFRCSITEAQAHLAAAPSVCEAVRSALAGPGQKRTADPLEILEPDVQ
Procedure, shortened: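 25 mM Hepes pH 7.6, 5 mM glucose, 0.4 mM ATP, 4 U/ml G6PDH; 10 nM each GST-GCK/FLAG-GKRP. Kinetic fluorescence read, 1/min × 30 min. Normalized: DMSO ± enzyme = max/min.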

[8] = biological target: T1, Hexokinase-4 (Homo sapiens) + Glucokinase regulatory protein (Homo sapiens); assay: qHTS assay for inhibitors of recombinant human GCK-GKRP interaction: ADP-Glo assay (AID 743206);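 note: plate controls were DMSO plus enzyme for no effect and no enzyme for full effect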
Procedure, shortened: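 Pin-transferred compounds meet a 15 nM GST-GCK/15 nM FLAG-GKRP/2 uM S6P mix (dispense concentrations). ATP is then added to 0.4 mM final with 5 mM glucose, and the reaction runs 60 min at room temperature. ADP is quantified luminescently.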

[9] = biological target: T1, Hexokinase-4 (Homo sapiens) + Glucokinase regulatory protein (Homo sapiens); assay: qHTS assay for inhibitors of recombinant human GCK-GKRP interaction: HTRF assay (AID 743207);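 note: 0% = DMSO with GCK present and -100% = DMSO wells lacking GCK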
Procedure, shortened: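 5 nM GST-GCK + 5 nM FLAG-GKRP + 2 uM S6P, pH 7.1 buffer (25 mM Hepes, 2 mM MgCl2, 25 mM KCl, 1 mM DTT, Tween/BSA); pin-transferred cpd; anti-FLAG XL665/anti-GST K; 60 min RT; HTRF.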

[10] = qHTS Assay for Identifying Gametocytocidal Compounds (AID 743244); note: potency is the fitted concentration of half-maximal effect;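 for max response: % is set by controls: 0 for no effect and ±100 for the full control effect; actives lower the fluorescent signal which means gametocytes are killed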; settings: P. falciparum 3D7 stage III-V gametocytes, alamarBlue, 72 h; max response: hits give low values
Procedure, shortened: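 Stage III-V P. falciparum 3D7 gametocytes, 20,000 per well, were exposed to compounds for 72 h at 37C, 5% CO2. AlamarBlue was then added for 24 h and viability was read as fluorescence at Ex 525/Em 598 nm.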

CNCC(O)c1ccc(O)cc1 (stereo unspecified)
inactive: outcome [1] | outcome [2] | outcome [3] | Potency [4] | Potency [5] | max response [6] 12.1% | outcome [7] | outcome [8] | outcome [9] | max response [10] 28.1%

C[C@@H]1O[C@@H](O[C@H]2C[C@@H](O)[C@]3(CO)[C@H]4[C@H](O)C[C@]5(C)[C@@H](C6=CC(=O)OC6)CC[C@]5(O)[C@@H]4CC[C@]3(O)C2)[C@H](O)[C@H](O)[C@H]1O
inactive: outcome [1] | outcome [2] | outcome [3] | Potency [4] | outcome [7] | outcome [8] | outcome [9] | max response [10] -6.85% and -3.14% and -2.93%

CC[C@@H](CO)NC(=O)[C@@H]1C=C2c3cccc4[nH]cc(c34)C[C@H]2N(C)C1
inactive: outcome [1] | outcome [2] | outcome [3] | outcome [7] | outcome [8] | outcome [9]

CC(=O)[C@H]1CC[C@H]2[C@@H]3CC[C@H]4C[C@](C)(O)CC[C@]4(C)[C@H]3CC[C@]12C
inactive: outcome [1] | outcome [2] | outcome [3] | outcome [7] | outcome [8] | outcome [9] | max response [10] -7.05% and 9.26%

CC(C)=CCOc1c2occc2cc2ccc(=O)oc12
inactive: outcome [1] | outcome [2] | outcome [3] | outcome [7] | outcome [8] | outcome [9] | max response [10] -4.41% and 18.6%

Fc1ccc(C(OCCN2CCN(CCCc3ccccc3)CC2)c2ccc(F)cc2)cc1
inactive: outcome [1] | outcome [2] | outcome [3] | outcome [7] | outcome [8] | outcome [9]

CC(O)(CS(=O)(=O)c1ccc(F)cc1)C(=O)Nc1ccc(C#N)c(C(F)(F)F)c1 (stereo unspecified)
inactive: outcome [1] | outcome [2] | outcome [3] | outcome [7] | outcome [8] | outcome [9]

NCC(O)c1ccc(O)cc1 (stereo unspecified)
inactive: outcome [1] | outcome [2] | outcome [3] | Potency [4] | Potency [5] | max response [6] -9.13% | outcome [7] | outcome [8] | outcome [9] | max response [10] 3.16% and 11.7%

NCC(CC(=O)O)c1ccc(Cl)cc1 (stereo unspecified)
inactive: outcome [1] | outcome [2] | outcome [3] | outcome [7] | outcome [8] | outcome [9] | max response [10] 0.281% and 9.05%

CN1C[C@H](CNC(=O)OCc2ccccc2)C[C@@H]2c3cccc4c3c(cn4C)C[C@H]21
inactive: outcome [1] | outcome [2] | outcome [3] | outcome [7] | outcome [8] | outcome [9]

NN=C(N)N
inactive: outcome [1] | outcome [2] | outcome [3] | outcome [7] | outcome [8] | outcome [9]

NCC1(CC(=O)O)CCCCC1
inactive: outcome [1] | outcome [2] | outcome [3] | outcome [7] | outcome [8] | outcome [9]

Cc1ccc(S(=O)(=O)N[C@@H](CCCCN)C(=O)CCl)cc1
inactive: outcome [1] | outcome [2] | outcome [3] | outcome [7] | outcome [8] | outcome [9]

c1ccc2c(c1)OCC(C1=NCCN1)O2 (stereo unspecified)
inactive: outcome [1] | outcome [2] | outcome [3] | outcome [7] | outcome [8] | outcome [9]
active: Potency [10] 6.31 µM and 3.55 µM

COc1ccc(C(CN(C)C)C2(O)CCCCC2)cc1 (stereo unspecified)
inactive: outcome [1] | outcome [2] | outcome [3] | outcome [7] | outcome [8] | outcome [9]

CCCN1CCC[C@@H]2Cc3[nH]ncc3C[C@H]21
inactive: outcome [1] | outcome [2] | outcome [3] | outcome [7] | outcome [8] | outcome [9]

O=c1[nH]c2ccccc2n1CCCN1CCC(n2c(=O)[nH]c3cc(Cl)ccc32)CC1
inactive: outcome [1] | outcome [2] | outcome [3] | outcome [7] | outcome [8] | outcome [9]

COc1ccccc1N1CCNCC1
inactive: outcome [1] | outcome [2] | outcome [3] | outcome [7] | outcome [8] | outcome [9] | max response [10] 13.1% and 8.67%

CC(=O)[C@H]1CC[C@H]2[C@@H]3CC[C@H]4C[C@H](O)CC[C@]4(C)[C@H]3C(=O)C[C@]12C
inactive: outcome [1] | outcome [2] | outcome [3] | outcome [7] | outcome [8] | outcome [9]

c1ccc(C2CC2)c(OCC2=NCCN2)c1
inactive: outcome [1] | outcome [2] | outcome [3] | outcome [7] | outcome [8] | outcome [9]

O=C1NCN(c2ccccc2)C12CCN(CC1COc3ccccc3O1)CC2 (stereo unspecified)
inactive: outcome [1] | outcome [2] | outcome [3] | outcome [7] | outcome [8] | outcome [9]

C[C@]12CCC(=O)C(O)=C1CC[C@@H]1[C@@H]2CC[C@]2(C)C(=O)CC[C@@H]12
inactive: outcome [1] | outcome [2] | outcome [3] | Potency [4] | max response [6] -0.568% | outcome [7] | outcome [8] | outcome [9]

O=c1[nH]cc(F)c(=O)[nH]1
inactive: outcome [1]

CC(CCc1ccccc1)NC(C)C(O)c1ccc(O)cc1 (stereo unspecified)
inactive: outcome [1] | outcome [2] | outcome [3] | outcome [7] | outcome [8] | outcome [9]

C=C(C)[C@H]1Cc2c(ccc3c2O[C@@H]2COc4cc(OC)c(OC)cc4[C@@H]2C3=O)O1
inactive: outcome [1] | outcome [2] | outcome [3] | Potency [4] | outcome [7] | outcome [8] | outcome [9] | max response [10] 2.33% and 3.94%

CCC1(C2=NCCN2)Cc2ccccc2O1 (stereo unspecified)
inactive: outcome [1] | outcome [2] | outcome [3] | outcome [7] | outcome [8] | outcome [9] | max response [10] -5.65% and 15.9%

CCCN1CCC[C@@H]2Cc3nc(N)ncc3C[C@H]21
inactive: outcome [1] | outcome [2] | outcome [3] | outcome [7] | outcome [8] | outcome [9]

Nc1ccncc1
inactive: outcome [1] | outcome [2] | outcome [3] | Potency [4] | outcome [7] | outcome [8] | outcome [9] | max response [10] 0.934% and 25.7%

Cc1ncc(CNC(=O)N(CCCl)N=O)c(N)n1
inactive: outcome [1] | outcome [2] | outcome [3] | outcome [7] | outcome [8] | outcome [9]

CCCC(C)(COC(N)=O)COC(=O)NC(C)C (stereo unspecified)
inactive: outcome [1] | outcome [2] | outcome [3] | Potency [4] | Potency [5] | max response [6] -3.52% and -3.1% | outcome [7] | outcome [8] | outcome [9] | max response [10] 10.4% and -6.54%
